Test results from the supplement of paper PMC8371130.
Where a name gives a salt, the structure may show the parent alone.

System: HL-1
Assay: relative cell viability (CellTiter-Glo) vs DMSO control (% of DMSO control); higher = more viable cells
Method in brief: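 Cell viability, normalised to vehicle-treated control cells, was read by CellTiter-Glo luminescence. For this, HL-1 mouse atrial cardiomyocytes were plated at 1000 cells per well in 384-well plates alongside compounds at 40, 200, 1000 or 5000 nM in 0.01% DMSO. After a day, plates either spent 48 h in a hypoxic workstation at 1% O2 and then 24 h reoxygenating in a normal incubator, or remained in normoxia for the same period.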

[1] = oxygen condition: hypoxia 48 h (1% O2) + reoxygenation 24 h, 40 nM
[2] = oxygen condition: hypoxia 48 h (1% O2) + reoxygenation 24 h, 200 nM
[3] = oxygen condition: hypoxia 48 h (1% O2) + reoxygenation 24 h, 1000 nM
[4] = oxygen condition: hypoxia 48 h (1% O2) + reoxygenation 24 h, 5000 nM
[5] = oxygen condition: normoxia 72 h, 40 nM
[6] = oxygen condition: normoxia 72 h, 200 nM
[7] = oxygen condition: normoxia 72 h, 1000 nM
[8] = oxygen condition: normoxia 72 h, 5000 nM

CCN(CC)CCOC(=O)C1(C2CCCCC2)CCCCC1 [Dicyclomine HCl]
relative cell viability [1]: 94.1 | relative cell viability [2]: 95.7 | relative cell viability [3]: 97.1 | relative cell viability [4]: 100 | relative cell viability [5]: 92.4 | relative cell viability [6]: 101 | relative cell viability [7]: 97.2 | relative cell viability [8]: 105

CSc1ccc2c(c1)N(CCC1CCCCN1C)c1ccccc1S2 (stereo not drawn) [Thioridazine HCl]
relative cell viability [1]: 101 | relative cell viability [2]: 108 | relative cell viability [3]: 101 | relative cell viability [4]: 107 | relative cell viability [5]: 98.9 | relative cell viability [6]: 101 | relative cell viability [7]: 98.7 | relative cell viability [8]: 108

CNC(=O)c1ccccc1Sc1ccc2c(/C=C/c3ccccn3)n[nH]c2c1 [Axitinib]
relative cell viability [1]: 110 | relative cell viability [2]: 114 | relative cell viability [3]: 117 | relative cell viability [4]: 116 | relative cell viability [5]: 105 | relative cell viability [6]: 108 | relative cell viability [7]: 112 | relative cell viability [8]: 111

CN(C)c1nc(N(C)C)nc(N(C)C)n1 [Altretamine]
relative cell viability [1]: 102 | relative cell viability [2]: 109 | relative cell viability [3]: 115 | relative cell viability [4]: 109 | relative cell viability [5]: 115 | relative cell viability [6]: 103 | relative cell viability [7]: 108 | relative cell viability [8]: 122

Nc1[nH]cnc2ncnc1-2 [Adenine sulfate]
relative cell viability [1]: 101 | relative cell viability [2]: 101 | relative cell viability [3]: 105 | relative cell viability [4]: 111 | relative cell viability [5]: 113 | relative cell viability [6]: 105 | relative cell viability [7]: 110 | relative cell viability [8]: 113

CN(Cc1cc(Br)cc(Br)c1N)C1CCCCC1 [Bromhexine HCl]
relative cell viability [1]: 97.5 | relative cell viability [2]: 96.2 | relative cell viability [3]: 99.9 | relative cell viability [4]: 102 | relative cell viability [5]: 104 | relative cell viability [6]: 108 | relative cell viability [7]: 98.4 | relative cell viability [8]: 108

Cc1cc(N)c2ccccc2[n+]1CCCCCCCCCC[n+]1c(C)cc(N)c2ccccc21 [Dequalinium chloride]
relative cell viability [1]: 101 | relative cell viability [2]: 104 | relative cell viability [3]: 101 | relative cell viability [4]: 112 | relative cell viability [5]: 93.3 | relative cell viability [6]: 107 | relative cell viability [7]: 97.3 | relative cell viability [8]: 101

OCCN1C[C@H](O)[C@@H](O)[C@H](O)[C@H]1CO [Miglitol]
relative cell viability [1]: 104 | relative cell viability [2]: 104 | relative cell viability [3]: 119 | relative cell viability [4]: 108 | relative cell viability [5]: 101 | relative cell viability [6]: 102 | relative cell viability [7]: 106 | relative cell viability [8]: 117

COC(c1ccccc1)(c1ccccc1)[C@H](Oc1nc(C)cc(C)n1)C(=O)O [Ambrisentan]
relative cell viability [1]: 105 | relative cell viability [2]: 97.3 | relative cell viability [3]: 109 | relative cell viability [4]: 105 | relative cell viability [5]: 95.1 | relative cell viability [6]: 94 | relative cell viability [7]: 102 | relative cell viability [8]: 99.8

C[C@@H]1CCN(C(=O)CC#N)C[C@@H]1N(C)c1ncnc2[nH]ccc12 [Tofacitinib citrate]
relative cell viability [1]: 97 | relative cell viability [2]: 104 | relative cell viability [3]: 100 | relative cell viability [4]: 107 | relative cell viability [5]: 106 | relative cell viability [6]: 102 | relative cell viability [7]: 98.7 | relative cell viability [8]: 103

NC(=O)N1c2ccccc2CC(=O)c2ccccc21 [Oxcarbazepine]
relative cell viability [1]: 104 | relative cell viability [2]: 105 | relative cell viability [3]: 116 | relative cell viability [4]: 102 | relative cell viability [5]: 108 | relative cell viability [6]: 127 | relative cell viability [7]: 116 | relative cell viability [8]: 109

Clc1ccc2nsnc2c1NC1=NCCN1 [Tizanidine HCl]
relative cell viability [1]: 99.5 | relative cell viability [2]: 106 | relative cell viability [3]: 106 | relative cell viability [4]: 108 | relative cell viability [5]: 105 | relative cell viability [6]: 106 | relative cell viability [7]: 98.5 | relative cell viability [8]: 111

CCOc1ccccc1OC(c1ccccc1)C1CNCCO1 (stereo not drawn) [Reboxetine mesylate]
relative cell viability [1]: 105 | relative cell viability [2]: 102 | relative cell viability [3]: 105 | relative cell viability [4]: 122 | relative cell viability [5]: 115 | relative cell viability [6]: 99.7 | relative cell viability [7]: 108 | relative cell viability [8]: 119

O=C(c1ccc(OCCN2CCCCC2)cc1)c1c(-c2ccc(O)cc2)sc2cc(O)ccc12 [Evista]
relative cell viability [1]: 111 | relative cell viability [2]: 107 | relative cell viability [3]: 106 | relative cell viability [4]: 54 | relative cell viability [5]: 112 | relative cell viability [6]: 107 | relative cell viability [7]: 109 | relative cell viability [8]: 68.7

CC(=O)OCC(=O)[C@@]12OC(C)(C)O[C@@H]1C[C@H]1[C@@H]3C[C@H](F)C4=CC(=O)C=C[C@]4(C)[C@@]3(F)[C@@H](O)C[C@@]12C [Fluocinonide]
relative cell viability [1]: 93.4 | relative cell viability [2]: 91.8 | relative cell viability [3]: 89.8 | relative cell viability [4]: 99 | relative cell viability [5]: 92.3 | relative cell viability [6]: 88.7 | relative cell viability [7]: 89.5 | relative cell viability [8]: 91.2

CC1(C)O[C@@H]2[C@@H](CO[C@@]3(COS(N)(=O)=O)OC(C)(C)O[C@@H]23)O1 [Topiramate]
relative cell viability [1]: 97.3 | relative cell viability [2]: 91.8 | relative cell viability [3]: 108 | relative cell viability [4]: 100 | relative cell viability [5]: 104 | relative cell viability [6]: 107 | relative cell viability [7]: 98 | relative cell viability [8]: 98.8

NS(=O)(=O)Cc1noc2ccccc12 [Zonisamide]
relative cell viability [1]: 105 | relative cell viability [2]: 108 | relative cell viability [3]: 107 | relative cell viability [4]: 115 | relative cell viability [5]: 108 | relative cell viability [6]: 112 | relative cell viability [7]: 116 | relative cell viability [8]: 103

CC[C@H](C)C(=O)O[C@H]1CCC=C2C=C[C@H](C)[C@H](CC[C@@H]3C[C@@H](O)CC(=O)O3)[C@H]21 [Mevastatin]
relative cell viability [1]: 112 | relative cell viability [2]: 101 | relative cell viability [3]: 99.3 | relative cell viability [4]: 113 | relative cell viability [5]: 101 | relative cell viability [6]: 105 | relative cell viability [7]: 106 | relative cell viability [8]: 119

CC(=O)[C@H]1CC[C@H]2[C@@H]3C=CC4=CC(=O)CC[C@@]4(C)[C@@H]3CC[C@]12C [Dydrogesterone]
relative cell viability [1]: 97.1 | relative cell viability [2]: 99 | relative cell viability [3]: 106 | relative cell viability [4]: 105 | relative cell viability [5]: 100 | relative cell viability [6]: 98.8 | relative cell viability [7]: 96.7 | relative cell viability [8]: 105

CCCC(=O)Nc1ccc(OCC(O)CNC(C)C)c(C(C)=O)c1 (stereo not drawn) [Acebutolol HCl]
relative cell viability [1]: 102 | relative cell viability [2]: 108 | relative cell viability [3]: 107 | relative cell viability [4]: 114 | relative cell viability [5]: 104 | relative cell viability [6]: 107 | relative cell viability [7]: 106 | relative cell viability [8]: 116

N=C(N)NC(=N)NCCc1ccccc1 [Phenformin hydrochloride]
relative cell viability [1]: 101 | relative cell viability [2]: 95.3 | relative cell viability [3]: 99.6 | relative cell viability [4]: 74.1 | relative cell viability [5]: 101 | relative cell viability [6]: 103 | relative cell viability [7]: 104 | relative cell viability [8]: 71.8
